PMC4336329 (PLoS ONE, 2015)
The whole screen tested about 310,000 compounds, of which about 14,000 (4.5%) showed an effect of 50% or more. The effect is printed as a negative number. The entries come from a sample that favours strong results as a whole.

target: human ether-à-go-go-related gene (hERG) potassium channel (human, UniProt Q12809); experiment: primary screen, population patch clamp on CHO cells stably expressing hERG; higher = less effect of the substance
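Further: peak tail current of the secondary pulse compared with the same well before compound.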

Sequence of human ether-à-go-go-related gene (hERG) potassium channel (Q12809 whole entry, looked up): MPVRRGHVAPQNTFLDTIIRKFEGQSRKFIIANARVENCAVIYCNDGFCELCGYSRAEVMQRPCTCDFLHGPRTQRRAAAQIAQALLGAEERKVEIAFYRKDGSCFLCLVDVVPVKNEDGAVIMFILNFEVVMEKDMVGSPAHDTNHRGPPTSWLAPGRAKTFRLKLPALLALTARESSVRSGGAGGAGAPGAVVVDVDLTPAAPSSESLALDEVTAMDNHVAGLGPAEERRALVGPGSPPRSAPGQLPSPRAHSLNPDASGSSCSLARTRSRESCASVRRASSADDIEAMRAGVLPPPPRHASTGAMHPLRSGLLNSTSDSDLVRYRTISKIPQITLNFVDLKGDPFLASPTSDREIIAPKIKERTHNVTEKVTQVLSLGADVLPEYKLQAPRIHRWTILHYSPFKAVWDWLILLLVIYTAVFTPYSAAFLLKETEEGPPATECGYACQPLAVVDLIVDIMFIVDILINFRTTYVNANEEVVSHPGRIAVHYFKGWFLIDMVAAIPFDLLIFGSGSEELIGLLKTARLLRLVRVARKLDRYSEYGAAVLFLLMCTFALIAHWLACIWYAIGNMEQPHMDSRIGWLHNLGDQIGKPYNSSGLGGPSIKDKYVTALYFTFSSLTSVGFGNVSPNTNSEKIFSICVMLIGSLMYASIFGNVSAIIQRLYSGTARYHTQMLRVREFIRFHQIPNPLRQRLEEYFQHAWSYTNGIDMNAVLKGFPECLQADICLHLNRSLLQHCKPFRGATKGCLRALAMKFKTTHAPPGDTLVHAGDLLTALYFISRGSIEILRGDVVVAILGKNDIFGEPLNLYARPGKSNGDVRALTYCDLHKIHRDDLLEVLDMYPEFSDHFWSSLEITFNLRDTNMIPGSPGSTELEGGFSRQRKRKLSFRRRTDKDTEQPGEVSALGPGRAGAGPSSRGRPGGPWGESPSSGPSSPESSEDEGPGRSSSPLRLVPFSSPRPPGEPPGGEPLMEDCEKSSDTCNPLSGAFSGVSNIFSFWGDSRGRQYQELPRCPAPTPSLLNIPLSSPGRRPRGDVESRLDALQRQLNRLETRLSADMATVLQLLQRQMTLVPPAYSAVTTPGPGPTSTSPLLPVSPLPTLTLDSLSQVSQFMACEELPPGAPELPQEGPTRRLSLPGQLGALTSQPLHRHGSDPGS

SMILES	hERG current change (%, negative = inhibition) at 10uM [%]
CC(/C=N/NC(=O)Cc1cccn1C)=C\c1ccco1	-13.1
c1csc(CNc2ncnc3nc[nH]c23)c1	-2.79
O=S(=O)(c1cccs1)N1CCc2ccccc2C1	-5.63
CCC(=O)Nc1ccc2c(c1)nc(CCN1CCN(c3ccccc3)CC1)n2C	-33.5
COc1cc(C=Nc2c(C)cc(C)cc2C)ccc1OC(C)=O	10.6
CC(C)(C)n1cnc2cc(NC(=O)c3ccc(Cl)cc3)ccc21	-59.1
COc1ccc(C(=O)N2CC3(C)C4CCC3(C)C2(C#N)C4)cc1OC (stereo not shown)	4.65
CCOc1ccc(CN2CCN(Cc3nc(C(C)C)cs3)CC2CCO)cc1 (stereo not shown)	-82.2
O=C1Nc2ccccc2C1(O)c1ccccc1O (stereo not shown)	34.6
CS(=O)(=O)N1N=C(c2ccc3nccnc3c2)CC1c1ccccc1 (stereo not shown)	-7.62
O=C(N[C@@H](Cc1ccccc1)C(=O)OCC(=O)N1CCOCC1)c1cccs1	-9.98
CN(Cc1cccc(Cl)c1Cl)CC(O)COc1ccccc1.O=C(O)C(=O)O (stereo not shown)	-12
Cc1ccccc1NC(=O)CCN1CCN(C/C=C/c2ccccc2)CC1	-78.9
CC(C)Oc1ccccc1C1Nc2ccccc2C(=O)N1c1ccc2c(c1)OCCO2 (stereo not shown)	3.43
CCc1ccc(NC(=O)C[n+]2cc(-c3ccc(C)cc3)n3c2CCC3)cc1.[Cl-]	-63.1
Cc1cnc(C(=O)OC(C)C(=O)NCc2ccccc2)cn1 (stereo not shown)	3.99
CSc1nnc2c(n1)OC(c1ccccn1)N(C(C)=O)c1ccccc1-2 (stereo not shown)	1.42
CCCNc1ccc(C(=O)OCC)cc1[N+](=O)[O-]	-6.67
COc1ccc(/C=N/n2c(-c3cc(C)[nH]n3)n[nH]c2=S)cc1OC	18.6
CCC(=O)Nc1ccc(C(=O)N/N=C/c2ccccc2[N+](=O)[O-])cc1	14.1
O=C(Cn1cc2c(n1)CCCCC2)NC1CCCCCC1	0.992
O=C1c2ccccc2C(=O)C1c1ccc2ccccc2n1	-13.4
Cc1nc2nc(SCC(=O)N3CCC4(CC3)OCCO4)nn2c(C)c1Cc1ccccc1	-24.9
CCOC(=O)C1CCN(CCC(=O)Nc2ccc(Br)cc2)CC1	-63.5
CCNC(=O)CC1C(=O)N(c2cccc(C)c2)C(=O)N1CCC(C)C (stereo not shown)	-75
COc1ccc([C@H]2/C=C\CN(S(=O)(=O)c3ccc4ccccc4c3)[C@@H](C)C(=O)N2Cc2ccc(F)cc2)cc1	6.43
COc1ccc(OC)c(/C=C/C(=O)OCC(=O)Nc2nnc(-c3ccccc3)o2)c1	-3.14
